Bioassay records deposited in PubChem BioAssay by National Center for Advancing Translational Sciences (NCATS).
PLK1 PBD block – inhibitors of human PLK1 polo-box domain binding; P53350; Plk1 PBD binding of FITC phosphopeptide, fluorescence polarization; Potency, µM, inactives show max response, negative = inhibition, actives largely listed as inhibitors; 360,000 tested, 2.8% active; AID 720504; further: potency means the concentration at half of the fitted maximal effect; series mostly up to about 57 µM; on the % scale 0 is the no-effect control and ±100 the full control effect; nearly all actives have a fitted effect of over 65% in size
TCR activator – T cell receptor activation | 330,000 tested, under 10 active | AID 504894 | primary human leukocytes, anti-CD3, IL-2 HTRF, 48 h | Potency, µM (series often up to 9.22 µM), for the others: at the top dose activation of IL-2 secretion, usual class: activators; further: % of control where 0% means no effect
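IL-2 release read by HTRF sandwich (Eu cryptate donor, d2 acceptor, 665 nm emission) after 48 hr exposure of primary human leukocytes to compound together with anti-CD3 beads in the absence of co-stimulatory signals.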
VDR inhibitor – vitamin D3 receptor (human) inhibition; P11473; VDR-SRC2-3 peptide fluorescence polarization, 2 h; Potency, µM, for inactives: max response, negative = inhibition, hits mostly inhibitors; 400,000 tested, 0.93% active; further: potency means the concentration at half of the fitted maximal effect; on the % scale 0 is the no-effect control and ±100 the full control effect
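VDR–SRC2-3 interaction, FP format. Cmpds 23 nl via pintool, brief spin, 2 h ambient incubation.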
PI5P4K alpha inh – PI5P4K alpha (human) kinase inhibition; P48426; PI5P4Kalpha enzyme, ADP-Glo luminescence, 60 min; active compounds read low; max response, %; 330,000 tested, 1.2% active; AID 652105; active means max response of -50% or lower; inconclusive means between -30% and -50%; inactive means -30% or higher; further: value at the top dose of about 77 µM; on the % scale 0 is the no-effect control and ±100 the full control effect
Target sequence (P48426 whole entry, looked up): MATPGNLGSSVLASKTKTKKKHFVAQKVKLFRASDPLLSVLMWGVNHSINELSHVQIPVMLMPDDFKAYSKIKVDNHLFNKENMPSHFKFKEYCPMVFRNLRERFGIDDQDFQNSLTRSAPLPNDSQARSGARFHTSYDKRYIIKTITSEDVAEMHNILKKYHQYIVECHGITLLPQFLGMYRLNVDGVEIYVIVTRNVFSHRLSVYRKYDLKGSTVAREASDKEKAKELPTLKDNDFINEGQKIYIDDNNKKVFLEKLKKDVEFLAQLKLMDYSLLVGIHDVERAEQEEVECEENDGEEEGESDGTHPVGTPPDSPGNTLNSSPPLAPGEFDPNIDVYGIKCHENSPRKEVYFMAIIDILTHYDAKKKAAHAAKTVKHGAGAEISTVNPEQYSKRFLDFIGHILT
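Quantitative HTS of the MLSMR library against PI5P4Kalpha with substrate. ATP added last at 5 microM final; room temperature, 60 minutes. Remaining ATP depleted, ADP converted and read as luminescence.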
WRN inhibitor – blocks human WRN helicase; Q14191; WRN helicase unwinding, fluorescent forked duplex, kinetic; Potency, µM (series often up to 114 µM), for inactives: at the top dose activity change, negative = inhibition, actives largely listed as inhibitors; 360,000 tested, 0.46% active; further: potency means the concentration at half of the fitted maximal effect; on the % scale 0 is the no-effect control and ±100 the full control effect; nearly all actives have a fitted effect of over 55% in size
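Screening of the MLSMR collection measured strand separation of a quenched forked DNA duplex (100 nM) by 20 nM WRN with 2 mM ATP, all final. Compounds were preincubated with enzyme 15 min at room temperature.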
FEN1 inh – blocks human flap endonuclease 1. Potency, µM (highest dose often 114 µM), inactives show at the top dose activity change, negative = inhibition, actives largely listed as inhibitors. AID 588795. 390,000 tested, 0.35% active. P39748. Recombinant FEN1 flap cleavage, fluorescence, 15 min; further: potency means the concentration at half of the fitted maximal effect; on the % scale 0 is the no-effect control and ±100 the full control effect; nearly all actives have a fitted effect of over 65% in size
Target sequence (P39748 whole entry, looked up): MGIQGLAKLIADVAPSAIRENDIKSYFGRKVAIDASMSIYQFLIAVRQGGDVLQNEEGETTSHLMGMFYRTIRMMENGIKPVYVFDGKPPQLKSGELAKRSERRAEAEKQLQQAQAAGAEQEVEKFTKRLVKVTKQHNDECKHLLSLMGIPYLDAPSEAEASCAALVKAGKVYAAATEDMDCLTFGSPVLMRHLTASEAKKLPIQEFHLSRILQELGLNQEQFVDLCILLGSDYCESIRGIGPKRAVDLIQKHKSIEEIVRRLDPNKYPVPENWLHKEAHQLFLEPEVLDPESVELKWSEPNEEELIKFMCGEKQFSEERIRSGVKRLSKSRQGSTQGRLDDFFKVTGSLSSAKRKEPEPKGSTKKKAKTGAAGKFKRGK
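FEN1 at 10 nM, compound pretreatment for 15 min (room temperature), 50 nM final substrate to initiate; endpoint reads at 0 and 15 min; DMSO-only plates used as vehicle background.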
* hit, by the source's call; ? = inconclusive; . = no result shown; ! = a repeat was not active; [ ] = remark or other dose. Rows were chosen to be rich in hits. Some 3.7% of all compounds tested hit in one or more screens of this group. Unless noted, the call rests on the fitted dose curve; in most records, active means well fitted curve in the direction sought with a large enough effect; inconclusive means small, poorly fitted or top-dose-only effect, or another doubt; inactive means no such curve, though single readings can be large; an effect the other way counts as inactive or inconclusive.

SMILES	PLK1 PBD block	TCR activator	VDR inhibitor	PI5P4K alpha inh	WRN inhibitor	FEN1 inh
COc1cccc(C=C(C#N)C(=O)c2ccccc2)c1	2.12µM*	.	.	-3.3	-5.2%[57.1 µM]	.
Cc1ccc(C)c(NC(=O)CN2C(=O)CCc3ccccc32)c1	.	.	9.3%	.	.	-14.5%
COc1ccc(NC(=O)CSc2ncc3c(n2)-c2ccccc2N(C)S3(=O)=O)cc1Cl	.	.	0.6%	.	.	-4.9%
Cc1cc2nccc(/C=C/c3ccc(N(C)C)cc3)c2cc1C	.	.	.	.	.	-4.8%
O=C(c1cccc(Cl)c1Cl)N(Cc1ccco1)Cc1cccs1	.	.	79.4µM*	.	.	?
O=S(=O)(c1ccc(NC(=S)NC2CCCC2)cc1)N1CCCC1	15µM*	-0.7%	?	?	1.3%	-8.2%
CS(=O)(=O)N1N=C(c2ccco2)CC1c1ccccc1 (stereo unspecified)	-10.7%	-8.2%[46.1 µM]	-12.2%	-14.7	8.5%	-0.3%
Nc1c(SCCC(=O)O)ccc2c1C(=O)c1ccccc1C2=O	-5.5%	4.0%	13.6%	-86.6*	?	?
Cc1cccc(-n2c(=O)c3c4c(sc3n3c(C)nnc23)CCCC4)c1	.	.	-4.6%	.	.	-0.5%
CN1c2ccc(Cl)cc2-c2nc(SCC(=O)NCc3ccccc3)ncc2S1(=O)=O	.	.	6.2%	.	.	4.4%
C/C=C\C=C\C(=O)N1CC2(CC(c3cccc(NC(=O)COc4ccc(Cl)cc4)c3)=NO2)C[C@H]1C(N)=O (stereo partly specified)	-11.3%	-1.0%	89.1µM*	-81.3*	-11.3%	-22.8%
Cc1cccc(N(CC(=O)NCCSCc2ccc(Cl)cc2)S(C)(=O)=O)c1C	.	.	-3.0%	.	.	-1.3%
CCOc1ccccc1C(=O)Nc1ccc2nc3c(c(Nc4ccc(OC)c(OC)c4)c2c1)CCCC3	.	.	-5.3%	.	.	-13.8%
Cc1cccc(-c2nc3c4ccccc4n(Cc4cccc(Cl)c4)c(=O)n3n2)c1	.	.	8.8%	.	.	-7.5%
CC(=O)[C@@H]1[C@@H]2C(=O)N(Cc3ccccc3)C(=O)[C@@H]2C2c3ccccc3C=CN21 (stereo partly specified)	18.9µM*	.	-4.0%	.	-5.9%	-14.3%
COC(=O)N1c2ccccc2C23[C@@H]4CN5CCC[C@]6(CCC12C(O)(C6)C4=O)[C@H]53	.	.	-3.5%	.	.	.
O=c1[nH]c(=S)[nH]c2scc(-c3ccc(Br)cc3)c12	26.7µM*	-0.7%	-12.8%	-54.9*	?	-8.3%
O=C(N/N=C/c1cc([N+](=O)[O-])ccc1O)C(O)(c1ccccc1)c1ccccc1	-17.8%	1.6%	-6.8%	-5.6	-1.2%	-5.6%
CC(C)n1c(S(=O)(=O)O)nc2ccccc21	-0.4%	1.8%	5.5%	2.4	-10.2%	0.7%
CCOCCCNC(=O)C(c1ccc(Cl)cc1)N(Cc1cccs1)C(=O)c1ccc(NC(C)=O)cc1 (stereo unspecified)	.	.	12.8%	.	.	4.9%
CCc1ccccc1N1CC(c2nc3ccccc3n2CCOc2ccc(Cl)c(C)c2)CC1=O (stereo unspecified)	.	.	-8.7%	.	.	-6.1%
O=C1N=c2ccc([N+](=O)[O-])cc2=C1c1sc(=O)[nH]c1O	3.36µM*	1.2%	?	-54.1*	?	?
C/C(=N\OCc1nc2ccccc2c(=O)n1/N=C/c1cc([N+](=O)[O-])ccc1O)c1ccccc1	-13.0%	-7.8%	-12.5%	-54.3*	-18.7%	-29.7%
CCCn1c(N)c(C(c2ccc(C(=O)OC)cc2)N2CCN(c3ccccc3)CC2)c(=O)[nH]c1=O (stereo unspecified)	-1.3%	-7.0%	-1.6%	.	3.5%	2.3%
COc1ccc(-c2cc(=S)ss2)cc1	.	.	39.8µM*	.	.	.
SMILES	PLK1 PBD block	TCR activator	VDR inhibitor	PI5P4K alpha inh	WRN inhibitor	FEN1 inh
CCOC(=O)C(=O)Nc1cc([N+](=O)[O-])ccc1C	-3.4%	5.1%[46.1 µM]	-2.0%	13.9	-4.2%	-1.3%
Fc1ccc2[nH]c3c(NCc4ccco4)ncnc3c2c1	.	.	-8.2%	.	.	?
N#Cc1c(-c2ccccc2)nc(SCc2cccc(Cl)c2)[nH]c1=O	26.7µM*	3.8%	-9.5%	-22.3	-25.0%	-16.5%
Cc1ccc(C(=O)OCC(=O)NC(=O)c2cccn2C)cc1[N+](=O)[O-]	26.7µM*	9.3%	?	?	-3.9%	-3.0%
CC(C)(C)OC(=O)N[C@@H](Cc1ccccc1)c1nnc(S(=O)(=O)Cc2cccc(F)c2)o1	5.97µM*	5.4%	11.2µM*	-0.4	?	-12.9%
COc1ccc(NC(=O)c2cccc(N3C(=O)NC4CC3(C)Oc3ccccc34)c2)cc1 (stereo unspecified)	-7.9%	.	4.2%	1.3	0.9%	-11.9%
O=C(CSc1cccc2cccnc12)OCC(=O)c1ccccc1	21.2µM*	.	20µM*	0.0	-6.1%	-2.8%
COc1ccc(C(=O)NCC2(c3ccccc3)CCOCC2)cc1[N+](=O)[O-]	11.9µM*	-0.1%[46.1 µM]	?	-18.8	-2.1%	-8.7%
C=CCCN(C(C)C(=O)OC)S(=O)(=O)c1ccccc1Br (stereo unspecified)	.	.	-25.4%	.	.	9.9%
CCN(C(=O)CSc1nc2ccccc2n1CC(=O)Nc1ccc(F)cc1F)c1ccccc1	.	.	9.7%	.	.	-11.4%
O=Cc1c(Sc2ccccc2)nc2ccccn2c1=O	3.36µM*	-12.6%	-29.6%	?	9.7%	6.1%
COc1cc(/C=C/[N+](=O)[O-])ccc1OCc1cccc(C(=O)O)c1	5.97µM*	.	20µM*	-54.6*	20µM*	50.1µM*
CCOC(=O)c1ccc(N2C(=O)CC(SCC(=O)Nc3ccc(S(N)(=O)=O)cc3)C2=O)cc1 (stereo unspecified)	29.9µM*	-8.7%	?	-5.0	-11.6%	2.4%
CCOC(=O)C1C(=O)NC(SC)=C(C#N)C1c1ccccc1F (stereo unspecified)	-16.4%	3.3%	-13.8%	.	-6.4%	-3.5%
CCc1nn(CC(=O)NCCCc2ccccc2)c(=O)c2cc3ccccc3n12	.	.	12.6%	.	.	-1.2%
CCOc1ccc(CNC(=O)Cn2ccc3cc(S(=O)(=O)N4CCCC4)ccc32)cc1	26.7µM*	2.1%	-13.6%	-1.8	-4.7%	-16.6%
COc1cccc(NC(=O)C(=O)NCC(c2ccc3c(c2)OCO3)N2CCOCC2)c1 (stereo unspecified)	.	.	1.1%	.	.	0.4%
CCOC1=C2CN(S(=O)(=O)c3ccc(C)cc3)[C@H](c3cccc4ccccc34)C[C@H]2C(C#N)(C#N)C(C#N)(C#N)C1	-16.6%	.	.	?	-0.7%	.
O=C1CSC(=S)N1/N=C/c1cccnc1	?	-0.4%	-10.8%	?	-26.8%	3.9%
Cn1nc(C(=O)N2CCCC2)c2ccccc2c1=O	-8.4%	-0.7%	-10.3%	.	2.4%	-3.8%
CCCc1[nH][nH]c(=O)c1C(c1ccc(Br)cc1)C(C#N)C#N (stereo unspecified)	5.97µM*	-7.1%	79.4µM*	.	-21.7%	0.8%
Cn1cc(C(=O)NCCc2ccccc2)c(=O)c2cc(S(=O)(=O)N3CCOCC3)ccc21	29.9µM*	1.3%	?	-22.2	5.4%	-4.8%
CCOc1ccc(S(=O)(=O)NCCC(=O)N2CCN(c3ccc(OC)cc3)CC2)cc1	21.2µM*	-2.5%	-6.5%	-24.3	-22.6%	-6.1%
Oc1ccc(C2CNCc3sccc32)cc1O (stereo unspecified)	-10.3%	-6.2%	12.6µM*!	-10.5	-3.0%	12.9%[57.1 µM]
